Screening data as filed in PubChem BioAssay.
HP1b chromo inh – HTS for Inhibitors of HP1-beta Chromodomain Interactions with Methylated Histone Tails | AlphaScreen HP1-beta / biotin-H3K9me3 peptide binding | Potency, µM (titrated, usually from 114 µM), without a hit: at the highest dose activity change, negative = inhibition, most hits filed as inhibitors | actives 0.56% (n = 390,000); further: nearly all actives have a fitted effect of over 70% in size
Target sequence (P83916 whole entry, looked up): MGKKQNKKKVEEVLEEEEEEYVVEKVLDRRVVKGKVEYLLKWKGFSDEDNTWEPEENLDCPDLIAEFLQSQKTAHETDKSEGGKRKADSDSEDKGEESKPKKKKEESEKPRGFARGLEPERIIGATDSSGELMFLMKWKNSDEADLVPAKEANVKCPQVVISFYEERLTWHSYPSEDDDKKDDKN
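Compound inhibition of the preformed complex between 50 nM HP1-beta and 50 nM biotinylated H3K9me3 peptide was read by AlphaScreen. Buffer was PBS pH 7.4 with 0.01% Tween-20. Incubations ran 30 min at room temperature, with 10 ug/mL donor/acceptor beads.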
JMJD2A Tudor – qHTS Assay for Inhibitors of JMJD2A-Tudor Domain; Lysine-specific demethylase 4A (Homo sapiens), O75164; AlphaScreen JMJD2A-Tudor / H3K4me3 peptide binding; Potency, µM (series often up to 114 µM), without a hit: at the top dose activity change, negative = inhibition, hits mostly inhibitors; actives 4.4% (n = 390,000); further: on the % scale 0 is the no-effect control and ±100 the full control effect; nearly all actives have a fitted effect of over 50% in size
G9a block – qHTS Assay for Inhibitors of Histone Lysine Methyltransferase G9a | actives 8.8% (n = 350,000) | G9a H3K9 monomethylation, AlphaScreen, 2 h | Potency, µM (highest dose often 102 µM), inactives show top-dose activity, negative = inhibition, most hits filed as inhibitors; further: on the % scale 0 is the no-effect control and ±100 the full control effect; nearly all actives have a fitted effect of over 75% in size
Target sequence (Q96KQ7 913-1193 limits assumed): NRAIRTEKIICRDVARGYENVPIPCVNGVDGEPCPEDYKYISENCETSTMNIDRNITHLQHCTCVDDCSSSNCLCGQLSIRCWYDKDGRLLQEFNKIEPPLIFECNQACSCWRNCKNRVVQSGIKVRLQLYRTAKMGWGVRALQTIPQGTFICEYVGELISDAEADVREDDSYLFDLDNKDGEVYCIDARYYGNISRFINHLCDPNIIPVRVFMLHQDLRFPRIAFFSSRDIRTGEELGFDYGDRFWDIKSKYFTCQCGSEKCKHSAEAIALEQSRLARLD
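Methyltransferase reactions run at room temperature for 2 h (20 nM enzyme, 500 nM biotin-H3K9 peptide, 20 uM SAM) after a 15 min compound preincubation; product detected by AlphaScreen beads and anti-H3K9me1 antibody.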
BAZ2B inh – qHTS Assay for Inhibitors of BAZ2B | AlphaScreen BAZ2B-H3K14Ac peptide displacement | AID 504333, 2011 | Potency, µM (series often up to 114 µM), without a hit: at the highest dose activity change, negative = inhibition, usual class: inhibitors | actives 4.4% (n = 360,000) | Bromodomain adjacent to zinc finger domain protein 2B (Homo sapiens), Q9UIF8; further: on the % scale 0 is the no-effect control and ±100 the full control effect; nearly all actives have a fitted effect of over 60% in size
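Multi-concentration screen (max 110 uM) measuring displacement of acetylated histone H3 peptide from BAZ2B by AlphaScreen, using 50 nM protein, 50 nM peptide and 10 ug/mL streptavidin donor plus Ni-chelate acceptor beads.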
PLK1 PBD block – qHTS for Inhibitors of PLK1-PDB (polo-like kinase 1 - polo-box domain): Primary Screen | Serine/threonine-protein kinase PLK1 (Homo sapiens), P53350 | Plk1 PBD binding of FITC phosphopeptide, fluorescence polarization | Potency, µM, without a hit: max response, negative = inhibition, usual class: inhibitors | actives 2.8% (n = 360,000); further: series mostly up to about 57 µM; on the % scale 0 is the no-effect control and ±100 the full control effect; nearly all actives have a fitted effect of over 65% in size
VDR inh – Inhibitors of the vitamin D receptor (VDR): qHTS. Vitamin D3 receptor (Homo sapiens), P11473. VDR-SRC2-3 peptide fluorescence polarization, 2 h. Potency, µM, for the others: max response, negative = inhibition, hits mostly inhibitors. actives 0.93% (n = 400,000). AID 504847, 2011; further: on the % scale 0 is the no-effect control and ±100 the full control effect
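Measured by FP: displacement of SRC2-3 coactivator peptide from VDR by library compounds, following a two-hour ambient incubation.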
Active calls of the source: *; ? = inconclusive; · = no result given; ! = not active in a repeat; [ ] = remark or other dose. In the library only some 11% were active in any assay of this set; here they are far more common. The call rests on the fitted dose curve; in most records, active means well fitted curve in the direction sought with a large enough effect; inconclusive means small, poorly fitted or top-dose-only effect, or another doubt; inactive means no such curve, though single readings can be large; an effect the other way counts as inactive or inconclusive. Potency means the concentration at half of the fitted maximal effect.

SMILES	HP1b chromo inh	JMJD2A Tudor	G9a block	BAZ2B inh	PLK1 PBD block	VDR inh
Cc1oc(C(C)(C)C)cc1C(=O)Nc1ccc(N2CCOCC2)cc1	-10%	-17%	45µM*	-25%	0%	-8%
COc1cccc(Cn2c(=O)c(-c3cccs3)nc3cnc(N(C)C)nc32)c1	·	·	11%[0.501 µM]	·	·	1%
CN1CCN(C(=O)c2cc3c(ccc4ccccc43)oc2=O)CC1	36%	-10%	50µM*	-32%	-5%	16%
CC1=C(C)C(=O)C(N2CCOCC2)=CC1=O	-3%	-27%	45µM*	?	-12%	-19%
N#CC1(NC(=O)COC(=O)c2nccnc2N)CCCCC1	23%	-15%	?	?	-6%	-18%
CN(C)c1ccc(C=Nc2ccccc2C(N)=O)cc1	6%	-28%	18µM*	·	-10%	8%
COc1ccc(-c2[nH]c(-c3ccccc3)nc2SCC(=O)Nc2ccc3c(c2)OCCO3)cc1	-8%	?	?	?	·	-6%
CCOC(=O)c1cnc(-n2nc(C)cc2C)nc1NC	15%	-34%	45µM*	3%	-5%	-14%
O=C(c1cc2c([nH]c1=O)CCCC2)N1CCc2c([nH]c3ccccc23)C1c1ccccc1F (stereo unspecified)	-6%	?	·	?	6%	16%
CCC(C(=O)NCc1cc(OC)ccc1OC)n1nc(C)c2sc3ccccc3c2c1=O (stereo unspecified)	41%	-7%	4%[59 µM]	-4%	·	2%
Cc1ccc(NC(=O)Nc2cccn(Cc3c(F)cccc3Cl)c2=O)cc1	39%	-15%	·	?	0%	-7%
CC1(C)CC(=O)C2=C(C1)OC(N)=C(C#N)C21CCN(Cc2ccccc2)CC1	68%	-20%	28µM*	-36%	-26%	16%
O=C(COC(=O)COc1ccc(Cl)cc1)Nc1cccnc1Cl	·	·	·	·	-6%	·
Cc1ccc(N(CC(=O)N2CCc3ccccc3C2)S(C)(=O)=O)cc1	10%	-11%	24%	0%	-5%	7%
Cc1cc(C(=O)OC(C)C(=O)Nc2nc(-c3ccccc3)cs2)c(C)o1 (stereo unspecified)	2%	-26%	-4%[12.7 µM]	-28%	-3%	6%
CCCCn1c(C)cc2c(c1=O)[C@H]1O[C@](CCCC)(Cc3c1ccc1ccccc31)O2	·	·	9%[2.33 µM]	9%[22.9 µM]	·	·
CC(C)NC(=O)Cn1ncn2c(cc3cc(F)ccc32)c1=O	21%	-12%	-6%[59 µM]	5%	·	26%
CC(=O)NC(Cc1ccccc1)C(=O)NC1CCN(C(=O)c2ccc([N+](=O)[O-])cc2)CC1 (stereo unspecified)	11%	-34%	21%	10%	3.4µM*	-18%
CC1CN(C(=S)c2cccc([N+](=O)[O-])c2)CC(C)O1 (stereo unspecified)	?	?	6.3µM*	-19%	?	-1%
O=C(Nc1ccc2ccccc2c1)[C@@H]1C[C@H]1[C@@H](NP(=O)(c1ccccc1)c1ccccc1)c1ccccc1	23%	-27%	50µM*	-33%	-2%	-1%
O=C(NC(=S)NCCc1ccc(Cl)cc1)c1ccco1	-12%	-32%	0%[59 µM]	-1%	30µM*	?
Cc1cc(C)cc(NC(=O)c2cc(S(=O)(=O)N3CCc4ccccc43)cn2C)c1	11%	-16%	-23%[59 µM]	?	·	13%
CCN(CC)C(=O)CSc1nnc(-c2ccccn2)n1-c1ccccc1OC	45%	?	16%[59 µM]	89µM*	-17%	-2%
Cc1cc(O)c2ccccc2c1O	·	·	?	·	·	35µM*
OC(c1cccnc1)c1nc(-c2ccc3c(c2)OCO3)cs1 (stereo unspecified)	·	·	·	·	4%	·
SMILES	HP1b chromo inh	JMJD2A Tudor	G9a block	BAZ2B inh	PLK1 PBD block	VDR inh
O=C1N/C(=C/c2cccs2)C(=O)N1Cc1ccc(Br)cc1	24%	-33%	83%	23%	-2%	-1%
CNC(=S)Nc1ccc(Cc2ccncc2)cc1	41%	-5%	8%	-3%	-2%	10%
COc1ccc(-c2nc(S(=O)(=O)c3ccc(Cl)cc3)c(N3CCCCCC3)o2)cc1	-20%	56µM*	20µM*	-33%	·	?
O=C(NCc1ccccc1)c1ccc(NC(=O)C2CCCO2)cc1 (stereo unspecified)	36%	-6%	20µM*	-31%	9%	0%
CC(C)=NOCc1ccc(-c2cn([C@@H]3COC[C@H]3O)nn2)cc1	·	·	40µM*	-4%	·	·
NC(=O)Nc1ccc(C(=O)OCC(=O)N2CCc3ccccc3C2)cc1	23%	-17%	?	14%	-3%	-16%
CC(C)=CCc1c2c(c3occ(-c4ccc(O)cc4)c(=O)c3c1O)C=CC(C)(C)O2	-12%	?	20µM*!	?	-8%	13%
CCCCOc1cc(NCc2ccccc2)c2ncn(C(C)C)c2c1	?	40µM*	·	·	-4%	1%
Oc1ccc(NC(=S)Nc2ccc(O)cc2)cc1	31%	-19%	50µM*	-8%	-14%	-12%
CCOc1ccc(Cl)cc1/C=N/NC(=O)CNC(=O)c1ccccc1	34%	-4%	14%[59 µM]	1%	-6%	-11%
O=C1C=CC(=Nc2ccc3c(c2)Cc2cc(F)ccc2-3)O1	?	?	·	·	?	56µM*
CC1CCN(C(=O)CN(CCc2ccccc2)S(C)(=O)=O)CC1	29%	-7%	7%	6%	-5%	0%
COCCCNCCCCOc1ccc(Br)cc1C	?	20µM*	10µM*	?	-11%	-20%
CCN1CCN(c2ccc(S(=O)(=O)N3CCOCC3)cc2NC(=O)/C=C/c2ccc(OC)cc2OC)CC1	-3%	-29%	40µM*	-38%	0%	-8%
CCC(=O)N1CCc2cc(Br)cc(S(=O)(=O)N3CCC(C(=O)Nc4ccc(OC)cc4)CC3)c21	32%	-11%	-2%[59 µM]	1%	·	9%
CCOC(=O)c1ccc(/C=C2/C=C(c3ccccc3)N(c3ccc(Cl)c(C(=O)O)c3)C2=O)cc1	-21%	?	11µM*	50µM*	18%	?
Cc1ccc(S(=O)(=O)N2[C@@H](c3ccc(C(C)(C)C)cc3)C(C(=O)O)=CC[C@H]2c2ccc(Cl)cc2)cc1	56%	-24%	·	·	21µM*	?
